Autofluor counter: flagged as autofluorescent in microsphere protease counterscreen | compound autofluorescence counterscreen, microsphere flow cytometry; stronger effect = higher value | 3.1% of 360,000 active | fluorescence intensity (no concentration beside the values) | AID 624483; in the data active = fluorescence intensity above about 16000; inconclusive = no clear call, values can overlap the other calls
BoNT A protease: BoNT/A light chain protease inhibitors, primary screen, biochemical, flow cytometry, MLPCN library; Botulinum neurotoxin type A light chain protease (Clostridium botulinum A str. ATCC 3502); multiplex microsphere protease substrate cleavage; inhibition, % at 10 µM; 0.17% of 360,000 active
Anthrax LF prot: Bacillus anthracis LF protease inhibitors, primary screen, biochemical, multiplex microsphere, MLPCN library | multiplex microsphere protease cleavage assay | inhibition, % at 10 µM | Lethal factor (Bacillus anthracis), P15917 | 0.12% of 360,000 active
BoNT-F LC inh: BoNT/F light chain protease inhibitors, primary screen, biochemical, flow cytometry, MLPCN library. Multiplex microsphere protease cleavage assay. AID 588497, 2011. inhibition, % at 10 µM. Botulinum neurotoxin type F light chain protease (Clostridium botulinum). 0.22% of 360,000 active; in the data active = inhibition above about 35%, passing the limit was not always enough; inconclusive = no clear call, values can overlap the other calls
Numbers stand for hits; - = inactive; ? = inconclusive. The list is not random: actives were taken first. Their share in the collection is about 3.5%. Cut-off read from the data, not from the text of the source, unless noted: active = inhibition above about 30%; inconclusive = no clear call, values can overlap the other calls; inactive = below that.

SMILES | Autofluor counter | BoNT A protease | Anthrax LF prot | BoNT-F LC inh
COc1ccc(-c2noc(-c3ccccc3C(=O)N3CCOCC3)n2)cc1 | 20897 | - | - | -
CC(C)c1onc(C(=O)NC(C)c2ccccc2)c1[N+](=O)[O-] (stereo not drawn) | - | - | - | -
CCOc1ccc(N(CC)S(=O)(=O)c2ccc3c(c2)oc(=O)n3C)cc1 | 17539 | - | - | -
C=CCN1C(=O)CSc2ccc(C(=O)NC3CCCCC3)cc21 | - | - | - | -
Cc1cc(N2CCN(c3ccccc3)CC2)n2c(n1)nc1ccccc12 | 23762 | ? | - | -
O=C1C(=O)N(CCCn2ccnc2)C(c2ccc([N+](=O)[O-])cc2)/C1=C(\O)c1ccc2c(c1)OCCO2 (stereo not drawn) | - | - | - | -
O=C(CN1CCOCC1)Nc1ccc(-c2nc3ccccc3[nH]2)cc1 | 23886 | - | - | -
Cc1nc2nc(C)c(CCC(=O)N3CCN(c4ccccn4)CC3)c(C)n2n1 | 23157 | - | - | -
CC(C)(C)OC(=O)N1CCC(C(=O)Nc2cccc(C(=O)N3CCCCC3)c2)CC1 | - | - | - | -
N#CC1C(=O)NC(=O)CC12CCCCC2 (stereo not drawn) | - | - | - | -
CC(=O)C[C@@H](O)CC(=O)[C@H]1OC(=O)[C@H](C)CCCCc2ccccc21 | - | - | - | -
CC(=O)Nc1c(Cl)cc2c(c1Cl)Cc1cc(C#N)ccc1-2 | - | - | - | -
CCc1ccc(NC(=O)CC2NCCNC2=O)cc1 (stereo not drawn) | - | - | - | -
CC(C)(C)c1ccc(C(=O)CCCSC2=C(C#N)C(c3ccco3)C3=C(CCCC3=O)N2)cc1 (stereo not drawn) | 23545 | ? | - | -
Cn1nc(C(=O)NC2CCCCC2)c2ccccc2c1=O | 21828 | ? | - | -
CC(C)NC(=O)C1CCCN(S(=O)(=O)c2ccc(-n3cnnn3)cc2)C1 (stereo not drawn) | 16890 | - | - | -
COc1ccccc1Cn1[nH]nnc1=S | - | ? | - | ?
O=C(c1ccccc1Cl)N(Cc1ccc(Br)cc1)N1C(=O)CCC1=O | - | - | - | -
O=C(Cc1noc2ccccc12)Nc1ccc2ccccc2c1 | 21952 | - | - | -
Cc1cc(C)nc(N/C(=N\S(=O)(=O)Cc2ccccc2)Nc2cccc(Cl)c2C)n1 | 21814 | - | - | -
COCCNC(=O)c1ccc(CS(=O)(=O)c2cccc(C(F)(F)F)c2)o1 | - | - | - | -
CCOC(=O)c1ccccc1NC(=O)Cc1ccccc1OC | 20686 | - | - | -
CCN1C(=O)CSc2ccc(C(=O)NC3CCCCC3)cc21 | 20222 | - | - | -
CC(OC(=O)c1ccc(S(=O)(=O)NCc2ccco2)cc1)C(=O)Nc1ccccc1 (stereo not drawn) | - | - | - | -
CCCCn1c(N)c(N(CC(C)C)C(=O)CSc2nn(-c3ccc(F)cc3)c(=S)s2)c(=O)[nH]c1=O | - | - | - | -
SMILES | Autofluor counter | BoNT A protease | Anthrax LF prot | BoNT-F LC inh
Cc1cc(Cl)c(S(=O)(=O)N2CCN(c3ccc(F)cc3)CC2)cc1OCC(=O)NC1CCCCC1 | 16526 | - | - | -
CCOC(=O)c1ccc(NC(=O)C2CCCN(S(=O)(=O)c3ccc(F)cc3)C2)cc1 (stereo not drawn) | 24696 | - | - | -
COc1ccccc1/C=C/C=C1N=C(/C=C/c2ccc(Cl)cc2)OC/1=O | - | - | - | -
CCCCCCCCn1c(N2CCN(c3cccc(Cl)c3)CC2)nc2c1c(=O)[nH]c(=O)n2C | - | - | - | -
Cc1ccc(C(=O)NCCN2CCCC2)cc1 | - | - | - | -
O=c1c2ccccc2nc(-c2ccoc2)n1-c1ccccc1Cl | 22805 | - | - | -
O=C(Cc1ccccc1)NCC(=O)N1CCN(c2ccccc2)CC1 | - | - | - | -
Cc1ccc(S(=O)(=O)N2CCCCC2)cc1NC(=O)CNc1ccc(C(F)(F)F)cc1 | ? | - | - | ?
O=C1NCC(CN(c2ccccc2)c2ccccc2)O1 (stereo not drawn) | 19299 | - | - | -
Cc1cc(NC(=O)C(C)SCC(=O)OCC(=O)Nc2c(C)cccc2C(C)C)no1 (stereo not drawn) | - | - | - | -
O=P(OC1CCCCC1)(OC1CCCCC1)C(O)c1c(Cl)cccc1Cl (stereo not drawn) | 17127 | - | - | -
Cc1cc(Br)ccc1OCC(=O)N(Cc1nc(-c2ccccc2)no1)C(C)C | 20443 | - | - | -
COCCn1cc(C(=S)N2CCOCC2)c2ccccc21 | 22910 | - | - | -
CCOC(=O)CSc1nnc(-c2ccc(S(=O)(=O)NCc3cccs3)cc2)o1 | - | - | - | -
CCCCn1c(O)c(C(CC)=NCc2cccnc2)c(=O)[nH]c1=O | 22114 | - | - | -
O=C(O)c1oc2ccccc2c1CSc1ccc(Cl)cc1 | - | - | - | -
COc1ccc(CNC2=CC(=O)CC(C)(C)C2)cc1 | 24712 | - | - | -

High-throughput results (PubChem)
